# Laboratory results taken from PubChem BioAssay (NCATS).
# Results filed as inconclusive are left out. A call without a number means that no potency is given here. The source made the active and inactive calls. Calls come from the whole dose curve; as a rule, active = well fitted cell-killing curve with a large enough effect; inconclusive = small, poorly fitted or top-dose-only effect; inactive = flat fitted curve, though single readings scatter.
# Assay: COV-362 Cancer Cell Toxicity qHTS against the NCATS CANVASS Library (AID 1347352)
# Details: COV-362 viability, CellTiter-Glo luminescence, 72 h; series mostly up to 38.3 µM
# Excerpt: Natural products and their derivatives continue to be wellsprings of nascent therapeutic potential. However, many laboratories have limited resources for biological evaluation, leaving their previously isolated or synthesized compounds largely or completely untested. To address this issue, the Canvass library of natural products was assembled (https://tripod.nih.gov/canvass), in collaboration with academic and industry researchers, for quantitative high-throughput screening (qHTS) across a diverse set of cell-based and biochemical assays. The pure (>85% purity by liquid chromatography/mass spectrometry [LC/MS]) Canvass library of 346 natural products were submitted by 45 academic laboratories and companies around the world. We collected pure natural products to circumvent deconvolution and structure elucidation due to time and resource limitations. The library was formatted into 1536-well plates and evaluated in 50 qHTS (in an 11-pnt concentration series) bioassays with broad scope of disease-relevant mechanisms. The resulting data set from 50 different assays was then systematically analyzed to identify overall trends and specific natural products with interesting biological activities. Reported herein are the results of each individual qHTS and their corresponding assay protocol. National Center for Advancing Translational Sciences (NCATS), Rockville, MD National Institute of Health (NIH), Bethesda, Maryland
# Cancer Cell Toxicity COV-362, OV-KATE, OV-SAHO, UWB1.289, UWB1.289-WTBRCA1, HEK-293, HPAF-II, Panc-1005, SW1088, and U-118MG-screen protocol. 1. In a 1536 well, white solid bottom tissue culture plates (Corning 7494), corresponding cells (COV-362, OV-KATE, OV-SAHO, UWB1.289, UWB1.289-WTBRCA1, HEK-293, HPAF-II, Panc-1005, SW1088, or U-118MG) were dispensed in each well at a final concentration of 1000 cells / well (6uL volume) using the Multidrop Combi (Thermo Fisher Scientific) dispenser. 2. The plates were incubated for 4 hours at 37 degrees C/5% CO2/95% Rh. 3. Compounds were pin transferred (~23nL volume) via Wako Pin-tool (Wako Automation, Richmond VA) equipped with a 1536 pin head. The assay plates were treated with compounds in an 11-pnt concentration series with a final concentration range of […] to 85uM. 4. Bortezomib was used as a single dose control (0.5mM column 4, rows 1 - 32) at a final concentration of 1.9uM and as a 16pnt titration (1mM; 1:2 dilution; 16-points; n = 2; column 3, rows 1 - 32) with final concentration range of 0.1nM - 3.8uM. 5. The assay plates were incubated for 72 hours at 37 degrees C/5% CO2/95% Rh. 6. 3uL CellTiter-Glo detection reagent was then added to the plates (columns 2 - 48, rows 1 - 32) and incubated at room temperature for additional 15min. 7. Luminescence signal was acquired via the ViewLux plate reader (PerkinElmer) using a clear filter, 2 second exposure and 2x binning settings.
# Potency is the fitted concentration of half-maximal effect.
row,Structure (SMILES),Potency
1,CC(=O)N[C@H]1CCN2CCC[C@H]12,inactive
2,CC[C@@H]1CN2CC[C@@]3(O)C(=Nc4cccc(OC)c43)[C@@H]2C[C@@H]1/C(=C\OC)C(=O)OC,inactive
3,CN1C(=O)[C@]23CC4C(C)(C)[C@@]5(C[C@@]41CN2CC[C@@]3(C)O)C(=O)Nc1c5ccc2c1OC=CC(C)(C)O2 (stereo not given in full),inactive
4,CCN1C[C@]2(C)CC[C@@H](O)[C@]34C1[C@H](C[C@H]23)C12CCC(CC14)[C@](O)(CO)[C@H]2O (stereo not given in full),inactive
5,CCCCC[C@@H]1OC(=O)[C@@H](C)N(C)C(=O)[C@H](CCCCC)OC(=O)C(C)N(C)C(=O)[C@H](CCCCC)OC(=O)[C@@H](C)N(C)C(=O)[C@H](CCCCC)OC(=O)C(C)N(C)C1=O (stereo not given in full),9.41 µM (active)
6,CNCCc1ccccc1,inactive
7,COc1ccc2c(c1)[nH]c1c(C)nccc12,38.6 µM (active)
8,CCC[C@H]1CC[C@H]2[C@H](C)CCC[C@H]2N1,inactive
9,C/C=C1/CN2CC[C@]34C(=Nc5ccccc53)[C@@H]2C[C@@H]1[C@H]4C(=O)OC,inactive
10,COc1ccc(C23Oc4cc(OC)cc(OC)c4[C@](O)([C@H](c4ccccc4)C2C(=O)NCCCCNC(=O)c2ccccc2)[C@@H]3O)cc1 (stereo not given in full),inactive
11,CC=C1CN(C=O)[C@H]2C[C@@H]1[C@@H](C(=O)OC)[C@@]13CCOC21Nc1ccccc13 (stereo not given in full),inactive
12,CCN1C[C@]2(C)CC[C@H](O)[C@]34C1C(C[C@H]23)[C@@]12CC[C@H](CC14)[C@](O)(COC(=O)c1ccc(OC)c(OC)c1)[C@H]2O (stereo not given in full),inactive
13,CCCC[C@@H]1CC[C@H]2CCCC(CCC)N12 (stereo not given in full),inactive
14,CO[C@@H](/C=C/CC/C=C/C(=O)O)[C@@H](O)[C@H](C)[C@@H](O)/C(C)=C/[C@H](C)C(=O)CCCC1CC(=O)NC(=O)C1,inactive
15,COC(=O)C1=C2Nc3ccccc3[C@@]23CCN2CC(C(C)=O)C1C[C@H]23 (stereo not given in full),inactive
16,C[C@]12CC(O)C3[C@@H](CCC4C[C@@H](O)CC[C@@]43CO)[C@@]1(O)CCC2C1=CC(=O)OC1 (stereo not given in full),inactive
17,CC1=CC2CC[C@@H]3[C@@H](C)C[C@H](C)[C@@H](C1)N23 (stereo not given in full),inactive
18,CNCCc1ccc(O)cc1,inactive
19,c1ccc2c3c([nH]c2c1)CNCC3,inactive
20,CO[C@@H](/C=C/CC/C=C/C(=O)O)[C@@H](O)[C@H](C)/C=C(\C)[C@@H](O)[C@H](C)C(=O)CCCC1CC(=O)NC(=O)C1,inactive
21,COc1ccc2c3c([nH]c2c1)C(C)=NCC3,inactive
22,CNCCc1c[nH]c2ccccc12,inactive
23,O=C(c1ccccc1O)c1[nH]c(Cl)c(Cl)c1-n1c(C(=O)c2ccccc2O)cc(Cl)c1Cl,2.11 µM (active)
24,C[C@@H]1CC[C@@H](c2ccoc2)N2C[C@@]3(CC[C@@H]12)CS[C@@]1(CC[C@H]2[C@H](C)CC[C@@H](c4ccoc4)N2[C@@H]1O)C3,7.47 µM (active)
25,CCC(=O)CCCCC[C@@H]1NC(=O)[C@H]2CCCCN2C(=O)[C@H]([C@@H](C)CC)NC(=O)[C@H](Cc2cn(OC)c3ccccc23)NC1=O,16.7 µM (active)
26,NCCc1ccccc1,inactive
27,CC1=CC(=O)C2=C(C)C[C@H](O)[C@@H]3[C@H](OC(=O)[C@@H]3C)[C@@H]12,inactive
28,CO[C@H](c1ccccc1)[C@H]1NC(=O)C(C)NC(=O)C(C[C@@H](C)CO)N(C)C(=O)[C@@H](C(O)c2cn(C(C)(C)C3CO3)c3ccccc23)NC(=O)C(C(C)C=C(C)C)NC(=O)C(CC(C)C)N(C)C(=O)C(C(C)C)NC1=O (stereo not given in full),inactive
29,CN(C)Cc1c[nH]c2ccccc12,inactive
30,CC[N@@+]1([O-])C[C@]2(C)CC[C@@H](O)[C@@]34C5C[C@H]6CC[C@@]5(C(C[C@H]23)C41)[C@H](O)[C@@]6(O)CO (stereo not given in full),inactive
